The record followed here is PubChem BioAssay (EPA / NIEHS).

Test [1] has as its target Estrogen-related receptor gamma (Homo sapiens) (UniProt P62508). In words: ATG_ERRg_TRANS: Attagene TRANS-FACTORIAL HepG2 Assay for human Estrogen-Related Receptor gamma (ERRg) (AID 2282977; active = hit-call score of the fitted dose curve at least 0.9, where 1 is the maximum;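 also: hits increase reporter signal over DMSO so potencies reflect activators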). The following applies: HepG2 Attagene TRANS reporter, ERRg transactivation. The procedure, abridged:
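Transfect HepG2 with multiple GAL4-UAS reporter transcription units; dose chemicals 24 h; isolate RNA, reverse-transcribe with oligo(dT), PCR-amplify, label with 6-FAM, digest with HpaI; size fragments by capillary electrophoresis. DMSO serves as negative control.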

For test [2], the target named is Bile acid receptor (Homo sapiens) (UniProt Q96RI1). In words: ATG_FXR_TRANS: Attagene TRANS-FACTORIAL HepG2 Assay for Farnesoid X Receptor (FXR) (AID 2282979; active = hit-call score of the fitted dose curve at least 0.9, where 1 is the maximum;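 also: hits raise reporter mRNA above DMSO so AC50 marks FXR activation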). The following applies: HepG2 Attagene TRANS FXR-GAL4 reporter transcription. The procedure, abridged: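 Reporter transcripts from transfected HepG2 cells were measured 24 h after dosing, using RT-PCR with capillary electrophoresis of 6-FAM-labelled fragments. The read-out reflects activity of exogenous FXR-Gal4 chimera on GAL4-UAS units, with induction relative to DMSO.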
Chain of Bile acid receptor (Homo sapiens) (Q96RI1 whole entry, looked up, the tested form may be a part): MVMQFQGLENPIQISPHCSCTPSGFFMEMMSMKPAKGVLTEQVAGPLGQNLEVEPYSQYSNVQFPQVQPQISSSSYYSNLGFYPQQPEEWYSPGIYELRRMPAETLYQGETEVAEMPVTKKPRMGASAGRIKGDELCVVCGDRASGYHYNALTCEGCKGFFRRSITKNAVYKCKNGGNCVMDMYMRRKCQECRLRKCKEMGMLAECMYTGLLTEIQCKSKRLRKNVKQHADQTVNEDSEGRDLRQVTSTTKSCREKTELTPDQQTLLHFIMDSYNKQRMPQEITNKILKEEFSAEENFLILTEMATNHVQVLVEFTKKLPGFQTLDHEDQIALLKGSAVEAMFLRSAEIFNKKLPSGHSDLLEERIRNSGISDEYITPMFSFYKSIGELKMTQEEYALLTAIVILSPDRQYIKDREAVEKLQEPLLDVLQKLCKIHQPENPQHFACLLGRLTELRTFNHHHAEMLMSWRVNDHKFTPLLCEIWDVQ

Test [3] concerns the target Oxysterols receptor LXR-alpha (Homo sapiens) (UniProt Q13133). In words: ATG_LXRa_TRANS: Attagene TRANS-FACTORIAL HepG2 Assay for human Liver X Receptor alpha (LXRa) (AID 2282980; active = hit-call score of the fitted dose curve at least 0.9, where 1 is the maximum). The following applies: HepG2 Attagene TRANS reporter, LXRa transactivation. In outline:
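Chemical-induced reporter mRNA measured by RT-PCR with fluorescent labelling and capillary electrophoresis after 24 h dosing of transiently transfected HepG2 cells expressing exogenous NR-Gal4 chimeras; increases scored against DMSO baseline.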

Test [4] deals with Oxysterols receptor LXR-beta (Homo sapiens) (UniProt P55055). Description: ATG_LXRb_TRANS: Attagene TRANS-FACTORIAL HepG2 Assay for human Liver X Receptor beta (LXRb) (AID 2282981; active = hit-call score of the fitted dose curve at least 0.9, where 1 is the maximum). The following applies: HepG2 Attagene TRANS GAL4-LXRb reporter, mRNA. The procedure, abridged: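 In this TRANS format, exogenous chimeric NR-Gal4 protein activity, not endogenous factors, drives reporter expression in transfected human HepG2 cells. Exposure lasted 24 h; reporter mRNA was read by fluorescent capillary electrophoresis.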
Chain of Oxysterols receptor LXR-beta (Homo sapiens) (P55055 whole entry, looked up, the tested form may be a part): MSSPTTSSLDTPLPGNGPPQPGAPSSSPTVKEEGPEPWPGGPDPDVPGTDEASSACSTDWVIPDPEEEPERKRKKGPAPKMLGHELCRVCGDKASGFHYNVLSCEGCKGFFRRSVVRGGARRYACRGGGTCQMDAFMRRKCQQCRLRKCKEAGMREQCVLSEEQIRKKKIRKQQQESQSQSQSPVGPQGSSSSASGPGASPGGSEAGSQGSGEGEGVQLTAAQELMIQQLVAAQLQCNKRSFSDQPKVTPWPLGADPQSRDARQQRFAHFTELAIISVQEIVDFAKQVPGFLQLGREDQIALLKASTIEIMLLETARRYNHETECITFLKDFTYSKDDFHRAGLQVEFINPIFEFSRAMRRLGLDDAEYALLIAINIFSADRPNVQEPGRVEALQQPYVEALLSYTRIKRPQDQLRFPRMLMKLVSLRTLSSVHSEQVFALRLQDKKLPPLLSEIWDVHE

Test [5] concerns the target Hepatocyte nuclear factor 4-alpha (Homo sapiens) (UniProt P41235). Description: ATG_HNF4a_TRANS: Attagene TRANS-FACTORIAL HepG2 Assay for human Hepatocyte Nuclear Factor 4 alpha (HNF4a) (AID 2282982; active = hit-call score of the fitted dose curve at least 0.9, where 1 is the maximum). The following applies: HepG2 HNF4a transactivation reporter, mRNA readout. The procedure, abridged:
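Cells used were human HepG2, transiently carrying GAL4-UAS reporter units read out against exogenous NR-GAL4 chimeras. Reporter transcript levels after 24 h dosing were quantified by fluorescent RT-PCR and capillary electrophoresis.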

Test [6] has as its target Nuclear receptor subfamily 4 group A member 2 (Homo sapiens) (UniProt P43354). In words: ATG_NURR1_TRANS: Attagene TRANS-FACTORIAL HepG2 Assay for human Nuclear Receptor Related Protein 1 (NURR1) (AID 2282985; active = hit-call score of the fitted dose curve at least 0.9, where 1 is the maximum). To be noted: HepG2 Attagene TRANS reporter, mRNA readout. In outline: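 After 24 h chemical dosing, total RNA from transiently transfected HepG2 cells was reverse-transcribed and reporter cDNA PCR-amplified, FAM-labelled and analysed by capillary electrophoresis. Activity fitted in positive direction, DMSO as negative control.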

The target of test [7] is Transcriptional activator Myb (Homo sapiens) (UniProt P10242). In words: ATG_Myb_CIS: Attagene CIS-FACTORIAL HepG2 Assay for human Myeloblastosis (Myb) Proto-Oncogene Transcription Factor (AID 2282986). To be noted: HepG2 Attagene CIS-FACTORIAL Myb reporter transcription; actives raise or lower the signal. The procedure, abridged: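 Fluorescence signals from capillary electrophoresis of RT-PCR-amplified reporter cDNA give the read-out. Cells: HepG2 transfected with multiple cis-regulated reporter units. Exposure lasts 24 hours; DMSO defines baseline for gain or loss of signal.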
Chain of Transcriptional activator Myb (Homo sapiens) (P10242 whole entry, looked up): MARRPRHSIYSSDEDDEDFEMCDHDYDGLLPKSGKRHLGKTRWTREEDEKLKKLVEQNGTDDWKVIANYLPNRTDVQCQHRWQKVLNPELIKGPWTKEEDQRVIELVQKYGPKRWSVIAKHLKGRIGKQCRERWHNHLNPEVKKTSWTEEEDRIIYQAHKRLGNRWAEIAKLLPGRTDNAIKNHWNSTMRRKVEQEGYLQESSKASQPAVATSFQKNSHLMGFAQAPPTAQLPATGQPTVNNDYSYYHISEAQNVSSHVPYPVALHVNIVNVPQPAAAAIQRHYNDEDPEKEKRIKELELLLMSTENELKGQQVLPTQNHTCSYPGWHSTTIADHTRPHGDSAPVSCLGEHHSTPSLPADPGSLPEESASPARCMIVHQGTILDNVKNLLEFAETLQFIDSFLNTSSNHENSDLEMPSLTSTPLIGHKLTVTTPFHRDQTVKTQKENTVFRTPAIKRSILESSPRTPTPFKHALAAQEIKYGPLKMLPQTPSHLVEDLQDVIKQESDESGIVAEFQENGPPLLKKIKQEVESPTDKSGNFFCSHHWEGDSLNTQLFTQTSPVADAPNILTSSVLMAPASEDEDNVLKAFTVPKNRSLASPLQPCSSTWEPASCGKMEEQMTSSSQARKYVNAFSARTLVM

The target of test [8] is Nuclear respiratory factor 1 (Homo sapiens) (UniProt Q16656). Description: ATG_NRF1_CIS: Attagene CIS-FACTORIAL HepG2 Assay for human Nuclear Respiratory Factor 1 (NRF1) Orphan Gene (AID 2282987). The following applies: HepG2 NRF1 cis-element reporter, Attagene multiplex; actives raise or lower the signal. In outline: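 Transcriptional reporter readout, one component of a 52-endpoint multiplexed HepG2 panel. Exposure 24 h; mRNA detected via RT-PCR and fluorescent capillary electrophoresis; fitting in both directions against DMSO.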
Chain of Nuclear respiratory factor 1 (Homo sapiens) (Q16656 whole entry, looked up): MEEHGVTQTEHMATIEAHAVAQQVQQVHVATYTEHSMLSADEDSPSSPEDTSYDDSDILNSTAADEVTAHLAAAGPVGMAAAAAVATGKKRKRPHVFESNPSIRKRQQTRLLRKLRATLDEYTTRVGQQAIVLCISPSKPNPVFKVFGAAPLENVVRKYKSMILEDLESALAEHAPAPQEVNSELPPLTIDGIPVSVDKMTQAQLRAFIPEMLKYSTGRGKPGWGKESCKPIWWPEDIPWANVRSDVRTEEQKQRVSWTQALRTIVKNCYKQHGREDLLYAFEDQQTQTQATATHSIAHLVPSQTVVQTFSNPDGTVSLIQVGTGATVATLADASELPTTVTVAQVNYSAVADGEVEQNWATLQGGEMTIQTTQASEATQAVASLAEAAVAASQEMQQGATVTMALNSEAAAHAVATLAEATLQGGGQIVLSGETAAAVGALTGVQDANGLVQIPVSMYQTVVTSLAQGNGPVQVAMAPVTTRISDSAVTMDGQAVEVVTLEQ

A short description of test [9]: ATG_NFI_CIS: Attagene CIS-FACTORIAL HepG2 Assay for human Nuclear Factor I (NFI) (AID 2282989). To be noted: HepG2 cis-regulatory reporter, NFI response element transcription; actives raise or lower the signal. The procedure, abridged: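 Endogenous TF activity in HepG2 cells transiently transfected with cis-element-driven multiplexed reporter units, read 24 h after dosing. Reporter mRNA quantified by RT-PCR, 6-FAM labelling, HpaI digestion and capillary electrophoresis; bidirectional fit versus DMSO.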

In test [10] the target is Myc proto-oncogene protein (Homo sapiens) (UniProt P01106). Description: ATG_Myc_CIS: Attagene CIS-FACTORIAL HepG2 Assay for human Myelocytomatosis (Myc) Proto-Oncogene Transcription Factor (AID 2282990). To be noted: HepG2, Attagene cis-reporter transcription factor activity; actives raise or lower the signal. In outline: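 HepG2 cells transiently transfected with multiple cis-promoter-driven reporter transcription units, so endogenous TF activity is read. After 24 h compound exposure, reporter mRNA was quantified by RT-PCR, 6-FAM labelling, HpaI digestion and capillary electrophoresis; bidirectional fit versus DMSO.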
Chain of Myc proto-oncogene protein (Homo sapiens) (P01106 whole entry, looked up): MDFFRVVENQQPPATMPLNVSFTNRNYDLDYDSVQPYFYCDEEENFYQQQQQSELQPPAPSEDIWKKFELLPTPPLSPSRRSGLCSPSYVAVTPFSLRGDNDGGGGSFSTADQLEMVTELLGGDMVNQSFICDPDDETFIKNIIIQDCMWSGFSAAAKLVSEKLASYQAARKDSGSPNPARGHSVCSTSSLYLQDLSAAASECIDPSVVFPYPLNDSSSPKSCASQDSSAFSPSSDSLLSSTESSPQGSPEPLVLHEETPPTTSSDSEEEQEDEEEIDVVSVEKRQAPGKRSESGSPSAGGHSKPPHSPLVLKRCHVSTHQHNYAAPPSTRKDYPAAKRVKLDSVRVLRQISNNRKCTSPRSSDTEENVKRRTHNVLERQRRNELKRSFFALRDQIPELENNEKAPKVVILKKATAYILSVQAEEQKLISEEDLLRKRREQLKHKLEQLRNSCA

Test [11] can be described thus: ATG_NRF2_ARE_CIS: Attagene CIS-FACTORIAL HepG2 Assay for human Nuclear Factor Erythroid 2 Related Factor 2 (NFR2) response to Antioxidant Response Elements (ARE) (AID 2282992).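 As to AC50: reporter mRNA level measured by RT-PCR and capillary electrophoresis fluorescence.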 The following applies: HepG2 Attagene ARE/NRF2 reporter, transcription factor activity; actives raise or lower the signal. In outline: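 Transient MRTU transfection of HepG2; 24 h compound exposure; TriZol RNA, RT with oligo(dT), PCR, 6-FAM primer extension, HpaI cut, CE. Bidirectional fit vs DMSO.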

The target in test [12] is Cellular tumor antigen p53 (Homo sapiens) (UniProt P04637). In words: ATG_p53_CIS: Attagene CIS-FACTORIAL HepG2 Assay for human p53 Transcription Factor (AID 2282994). The following applies: HepG2 p53 cis-element reporter, Attagene mRNA; actives raise or lower the signal. The procedure, abridged: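 HepG2, transient MRTU transfection (cis promoter elements, endogenous TFs); 24 h dosing; RNA isolation, RT-PCR, 6-FAM primer extension, HpaI digest, CE fluorescence; bidirectional fit vs DMSO.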
Chain of Cellular tumor antigen p53 (Homo sapiens) (P04637 whole entry, looked up): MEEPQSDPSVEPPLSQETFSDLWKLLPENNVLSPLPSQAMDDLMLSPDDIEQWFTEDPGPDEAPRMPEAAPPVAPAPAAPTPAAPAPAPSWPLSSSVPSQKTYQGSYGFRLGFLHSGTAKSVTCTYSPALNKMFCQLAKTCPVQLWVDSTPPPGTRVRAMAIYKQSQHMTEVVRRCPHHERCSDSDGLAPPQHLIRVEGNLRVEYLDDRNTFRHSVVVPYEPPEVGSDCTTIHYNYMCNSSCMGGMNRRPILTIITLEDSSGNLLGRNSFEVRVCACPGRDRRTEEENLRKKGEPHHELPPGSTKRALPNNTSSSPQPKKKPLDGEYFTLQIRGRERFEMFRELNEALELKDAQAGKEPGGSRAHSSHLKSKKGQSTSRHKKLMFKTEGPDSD

Test [13] concerns the target Glucocorticoid receptor (Homo sapiens) (UniProt P04150). In words: ATG_GR_TRANS: Attagene TRANS-FACTORIAL HepG2 Assay for human Glucocorticoid Receptor (GR) (AID 2282978; active = hit-call score of the fitted dose curve at least 0.9, where 1 is the maximum;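 also: activators score as hits since higher reporter transcript over DMSO is fitted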). To be noted: HepG2 Attagene TRANS GR reporter, mRNA transcription. In outline: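 Measurement of GAL4-UAS-driven reporter mRNA in human HepG2 liver cells 24 h post-dosing, using RT-PCR with fluorescent labelling and capillary electrophoresis; the transfected constructs report exogenous NR-GAL4 chimera activity, fitted upward against DMSO.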

Test [14] can be described thus: ATG_NF_kB_CIS: Attagene CIS-FACTORIAL HepG2 Assay for human Nuclear Factor Kappa B (NF-kB) (AID 2282991). The following applies: HepG2 Attagene cis-factorial NF-kB reporter mRNA; actives raise or lower the signal. In outline:
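HepG2, transient multi-reporter transfection, cis promoter elements (endogenous TFs). 24 h exposure. Total RNA → RT → PCR → 6-FAM label → HpaI → CE. Gain/loss vs DMSO.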

The nature of test [15]: ATG_Oct_MLP_CIS: Attagene CIS-FACTORIAL HepG2 Assay for human Octamer-Binding Transcription Factor (Oct) (AID 2282993). The following applies: HepG2 Attagene cis-factorial Oct reporter, mRNA; actives raise or lower the signal. The procedure, abridged:
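HepG2 cells transiently transfected with cis-element-driven reporter transcription units (endogenous TF activity); 24 h compound exposure. Reporter mRNA quantified by RT-PCR, 6-FAM labelling, HpaI digestion and capillary electrophoresis; bidirectional fit versus DMSO baseline.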

A short description of test [16]: BSK_3C_TissueFactor: BioMAP Diversity Plus: 3C Assay for Tissue Factor Biomarker Activity (AID 2282997). The following applies: BioMAP 3C HUVEC, tissue factor biomarker readout; actives raise or lower the signal. The procedure, abridged:
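Dosing of human umbilical vein endothelial cells preceded a 24 h incubation. Tissue Factor was then read by ELISA, with increases and decreases both scored relative to DMSO controls.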

Test [17] can be described thus: BSK_3C_uPAR: BioMAP Diversity Plus: 3C Assay for Urokinase-type plasminogen activator receptor (uPAR) Biomarker Activity (AID 2282998). The following applies: BioMAP 3C HUVEC, uPAR biomarker ELISA; actives raise or lower the signal. The procedure, abridged:
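Primary human umbilical vein endothelial cells, 3C system; surface uPAR measured by ELISA 24 h after dosing. Cytotoxicity via SRB total protein in parallel cultures; bidirectional fit against DMSO.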
Background: An ELISA detects its analyte on a solid surface through an enzyme-linked reagent.

Test [18] is described as follows: ATG_M_06_TRANS: Attagene TRANS-FACTORIAL HepG2 Assay for M06 Transcription Factor (Internal Marker) (AID 2282983; active = hit-call score of the fitted dose curve at least 0.9, where 1 is the maximum). The following applies: HepG2 Attagene TRANS M06 internal marker reporter. The procedure, abridged: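 Cells: HepG2, transient multi-reporter transfection. Exposure: 24 h. Detection: RT-PCR, 6-FAM labelling, HpaI digestion (2 h, 37 °C), capillary electrophoresis. Baseline: DMSO.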

Test [19] can be described thus: ATG_M_32_TRANS: Attagene TRANS-FACTORIAL HepG2 Assay for M32 Transcription Factor (Internal Marker) (AID 2282984; active = hit-call score of the fitted dose curve at least 0.9, where 1 is the maximum;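 also: transcript level of a background control reporter unit measured by RT-PCR and capillary electrophoresis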). To be noted: HepG2 Attagene TRANS M32 internal marker reporter. In outline:
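Human hepatoma HepG2, transient MRTU transfection, 24 h treatment. RNA → RT-PCR → fluorescent primer extension → HpaI digest (2 h, 37 C) → CE. Positive-direction fit vs DMSO.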

Usually AC50 stands for the midpoint of the concentration-response curve, whichever way the signal moves.

Records with an inconclusive call do not appear. Activity calls are given as the source filed them. The calls were made as follows, unless noted: active = hit-call score of the fitted dose curve at least 0.9, where 1 is the maximum; inactive = score below 0.9.

Chain of Glucocorticoid receptor (Homo sapiens) (P04150 whole entry, looked up, the tested form may be a part): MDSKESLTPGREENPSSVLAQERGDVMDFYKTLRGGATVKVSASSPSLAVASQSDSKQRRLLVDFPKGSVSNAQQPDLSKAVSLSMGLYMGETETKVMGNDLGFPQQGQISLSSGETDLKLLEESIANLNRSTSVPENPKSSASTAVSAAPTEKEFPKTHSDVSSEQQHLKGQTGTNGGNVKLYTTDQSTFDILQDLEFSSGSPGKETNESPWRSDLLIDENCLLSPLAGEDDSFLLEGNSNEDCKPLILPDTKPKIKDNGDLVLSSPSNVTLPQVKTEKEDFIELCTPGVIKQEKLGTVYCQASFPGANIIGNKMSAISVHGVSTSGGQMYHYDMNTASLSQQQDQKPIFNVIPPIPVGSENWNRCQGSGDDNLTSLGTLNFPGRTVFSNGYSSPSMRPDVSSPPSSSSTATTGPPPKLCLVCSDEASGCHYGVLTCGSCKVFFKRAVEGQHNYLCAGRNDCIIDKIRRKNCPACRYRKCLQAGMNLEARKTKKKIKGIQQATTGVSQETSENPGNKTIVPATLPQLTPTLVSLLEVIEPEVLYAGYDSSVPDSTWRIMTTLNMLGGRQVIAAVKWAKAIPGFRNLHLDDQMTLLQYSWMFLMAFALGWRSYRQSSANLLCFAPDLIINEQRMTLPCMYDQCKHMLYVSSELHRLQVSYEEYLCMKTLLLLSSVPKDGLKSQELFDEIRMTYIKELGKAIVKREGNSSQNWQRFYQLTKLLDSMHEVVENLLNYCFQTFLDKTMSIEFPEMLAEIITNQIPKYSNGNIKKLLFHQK
Chain of Hepatocyte nuclear factor 4-alpha (Homo sapiens) (P41235 whole entry, looked up, the tested form may be a part): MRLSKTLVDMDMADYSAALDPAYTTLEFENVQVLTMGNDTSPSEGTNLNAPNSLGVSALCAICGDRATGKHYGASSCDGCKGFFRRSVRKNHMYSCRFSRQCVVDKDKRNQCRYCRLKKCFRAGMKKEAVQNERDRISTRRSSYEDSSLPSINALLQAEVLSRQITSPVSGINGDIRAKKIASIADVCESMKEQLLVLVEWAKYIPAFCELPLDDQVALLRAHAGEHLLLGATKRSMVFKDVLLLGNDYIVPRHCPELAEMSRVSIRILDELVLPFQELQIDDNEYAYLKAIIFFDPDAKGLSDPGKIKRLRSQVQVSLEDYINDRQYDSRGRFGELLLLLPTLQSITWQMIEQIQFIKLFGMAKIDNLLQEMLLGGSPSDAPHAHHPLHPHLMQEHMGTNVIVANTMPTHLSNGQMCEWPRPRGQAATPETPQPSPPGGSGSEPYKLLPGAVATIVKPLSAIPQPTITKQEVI
Chain of Estrogen-related receptor gamma (Homo sapiens) (P62508 whole entry, looked up, the tested form may be a part): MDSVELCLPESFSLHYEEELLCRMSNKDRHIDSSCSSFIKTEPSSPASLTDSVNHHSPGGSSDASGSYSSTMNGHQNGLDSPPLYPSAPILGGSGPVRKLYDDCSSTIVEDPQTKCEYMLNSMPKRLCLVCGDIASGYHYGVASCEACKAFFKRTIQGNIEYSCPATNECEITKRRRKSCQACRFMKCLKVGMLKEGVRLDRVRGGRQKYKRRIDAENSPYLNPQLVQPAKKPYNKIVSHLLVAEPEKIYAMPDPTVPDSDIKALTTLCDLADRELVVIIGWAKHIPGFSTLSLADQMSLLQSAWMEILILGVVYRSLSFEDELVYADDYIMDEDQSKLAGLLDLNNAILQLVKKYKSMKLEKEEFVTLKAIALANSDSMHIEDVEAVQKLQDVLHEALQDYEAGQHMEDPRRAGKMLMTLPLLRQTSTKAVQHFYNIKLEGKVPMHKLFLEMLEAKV

As to `CN(C)c1ccc2nc3ccc(=[N+](C)C)cc-3sc2c1`, the molecule was classed as inactive in test [1], in test [2], in test [3], in test [4], in [5] and in [6]. Besides, the molecule was classed as inactive in [7], in test [9], in [10] and in test [12]. Besides, the AC50 in test [8] was 15 µM (active); in [11], 2.2 µM (active).

As to `c1ccc2cnccc2c1`, the outcome in test [1], in test [13], in test [4], in [5], in [7] and in [8] was inactive. Also, the molecule was classed as inactive in [9], in test [10], in [14], in test [11], in test [15] and in test [12].

In the case of `CCOC(=O)C1=NN(c2ccc(Cl)cc2Cl)C(C)(C(=O)OCC)C1` (stereo not drawn), the result in test [1], in test [13], in test [2], in test [3], in test [5] and in [7] was inactive. The outcome in [8], in test [9], in test [10], in [14], in [11] and in test [15] was inactive. Besides, the molecule was classed as inactive in test [12], in test [16] and in test [17].

For `CCCCCCOC(=O)CCCCC(=O)OCCCCCC`, the molecule was called inactive in test [1], in [2], in test [4], in test [18], in test [7] and in [8]. Further, the molecule was classed as inactive in test [9], in test [10], in test [14], in [11], in test [15] and in [12]. For the same molecule, the outcome in [16] and in test [17] was inactive.

`C=C(C)C1CC=C(C)C(OC(C)=O)C1` (stereo not drawn): the molecule was classed as inactive in test [1], in [13], in test [5], in [19], in test [7] and in [8]. Besides, the molecule was called inactive in test [9], in [10], in test [11] and in test [12].
